Measurements reported in ChEMBL document CHEMBL3988442, “University of Dundee, Small-Polar-MMV Screening Library” (2021).
Screen size: about 48,000 compounds; about 13,000 (27%) showed an effect of 50% or more. This is one part of the list.

system: Wolbachia pipientis; test: Anti-Wolbachia Cell-Based Screen; assay type: functional; parameters: scale not given: in the data most compounds retested in dose-response had high values; settings: 5 µM

| Compound | Percent Effect |
| --- | --- |
| COCCN(c1cc(C)nc2nc(C(F)(F)F)nn12)C1CCCC1 | -0.8248% |
| CS(=O)(=O)NC1CCN(C(=O)c2cc3ccccc3s2)C1 (stereo unspecified) | -26.49% |
| CCn1c(C)nnc1CN(C)C1CCN(CCCSC)C1 (stereo unspecified) | 119.6% |
| CC(C)n1ccnc1C1CCN(C(=O)c2ccc(SCCO)cc2)CC1 | -4.655% |
| CN1CCCn2c(nc(CNC(=O)c3nccn3C)cc2=O)C1.O=C(O)C(F)(F)F.O=C(O)C(F)(F)F | -10.78% |
| CCCn1nc(-c2nc(Cc3ccc(OC)cc3)no2)ccc1=O | -20.77% |
| CC(C)(C)c1noc(CCC(=O)N2CCNC(=O)C2)n1 | -18.81% |
| CCC(OC)C(=O)N1CCC2(CC1)c1nc[nH]c1CCN2S(C)(=O)=O (stereo unspecified) | -9.741% |
| CN(C)Cc1cnc(C2CCN(C(=O)c3cccc(F)c3)C2)[nH]1 (stereo unspecified) | 98.09% |
| COc1ccc(F)cc1CN1CCC(O)(CN2CCCCC2)C1 (stereo unspecified) | 8.228% |
| CSCC(C)CNC(=O)N1CCSC(C)(C)C1 (stereo unspecified) | -11.84% |
| CC(Nc1cccc(CN2CCOC2=O)c1)C(=O)NC(N)=O (stereo unspecified) | 6.904% |
| Cc1cc(C(C)NC(=O)CCn2nnc3ccccc3c2=O)c(C)o1 (stereo unspecified) | 5.131% |
| Cc1nc(C(=O)N2CCOC(Cc3ccc(F)cc3)C2)co1 (stereo unspecified) | 139% |
| COc1ccc(SC(C)C(=O)N2CCC(NC(=O)C3CC3)CC2)cc1 (stereo unspecified) | -11.29% |
| CCCC(=O)N1CCC(c2nn(C)c(=O)n2-c2ccccc2)CC1 | 0.6972% |
| c1cnc(N2CCc3onc(CN4CCOCC4)c3C2)cn1 | 102% |
| NC(=O)CSc1ccccc1NC(=O)C1CCCC1 | 99.94% |
| COc1nn(C)c2c1CCCN(C(=O)c1cccc(C)n1)C2.O=C(O)C(F)(F)F | 98.8% |
| COc1ccc(CN2CCC3(CCCNC3)C2)cc1Cn1cccn1 (stereo unspecified) | -22.52% |
| COC(=O)[C@@H]1Cc2ncn(C)c2CN1S(=O)(=O)c1ccc(C)cc1 | -10.72% |
| Cc1cc(C(=O)N2CCCC2c2nc(O)cc(C(C)C)n2)on1 (stereo unspecified) | 118.7% |

| Compound | Percent Effect |
| --- | --- |
| CN(C)c1ccccc1C(=O)N1C[C@@H](CN2CCOCC2)[C@@H](CO)C1 | 9.943% |
| COc1ccc(NC(=O)N2CCN(c3ncccn3)CC2)cn1 | 4.438% |
| COCCNS(=O)(=O)c1ccc(Cl)c(C(=O)N(C)Cc2sccc2C)c1 | 1.059% |
| Cc1cccc(-c2noc(C)c2C(=O)NC2CCCOC2)c1.O=C(O)CC(O)(CC(=O)O)C(=O)O (stereo unspecified) | 154% |
| Cc1nonc1NC(=O)CCn1cc(Br)ccc1=O | -2.489% |
| CCN(C)C(=O)c1ncn2c(C3CCN(S(C)(=O)=O)CC3)ccnc12 | -14.84% |
| COCc1cccc(C(=O)N2CCN(C3=NCC(C)(C)S3)CC2)c1 | 0.6755% |
| Cc1ccsc1[C@@H]1CCN(C(=O)Cc2ccc(O)cc2)C[C@H]1O | -5.599% |
| COc1ccccc1N1CCCC(NC(=O)Nc2cccnc2)C1 (stereo unspecified) | -7.582% |
| COc1cnc(C2(O)CCN(C(=O)c3ccco3)CC2)c(OC)n1 | 113.8% |
| CSCC(=O)N1CCOC(c2nc(C(C)C)n[nH]2)C1 (stereo unspecified) | 117.1% |
| Cc1cnccc1N1CCCN(C(=O)CCCc2cn[nH]c2)CC1 | 11.82% |
| CCN1CC(CN2CCOCC2)Oc2ncccc2C1=O (stereo unspecified) | 121.1% |
| NC(=O)C1CCN(CCCc2ccc(C(F)(F)F)cc2)CC1 | 5.084% |
| CCNC(=O)NC1CCC(Oc2ccccc2C#N)CC1 (stereo unspecified) | 4.038% |
| Oc1ccccc1-c1cc(-c2nc(C3CC3)n[nH]2)[nH]n1 | -8.043% |
| COCCS(=O)(=O)NC(C)c1ccc(-n2nc(C)cc2C)cc1 (stereo unspecified) | -14.21% |
| CCn1ncc2c1C(COC)CN(Cc1nccs1)C2 (stereo unspecified) | 93.87% |
| O=C(C1CCOC1)N1CCC2(CC1)CN(c1ncccn1)CCO2.O=C(O)C(F)(F)F (stereo unspecified) | -29.34% |
| CCc1c(C)sc2ncnc(N3CC[C@@H](N4CCOCC4)[C@H](O)C3)c12 | -13.58% |
| CC(=O)N1CC(=O)N(c2ccccc2)CC12CCN(CC1CC1)C2.O=C(O)C(F)(F)F (stereo unspecified) | -3.194% |
| NC(=O)C1CCN(Cc2cc3c(cc2Br)OCCO3)C1 (stereo unspecified) | 0.4913% |

| Compound | Percent Effect |
| --- | --- |
| CCOc1ccc(Cl)c(C(=O)N2CCN(CC(O)CC)CC2)n1 (stereo unspecified) | 92.51% |
| Cn1ccnc1-c1cn(CCCc2csc(N)n2)nn1 | 106.8% |
| Cc1cccc(C(=O)N2CCn3cnc(COCC4CC4)c3C2)c1 | -5.443% |
| Cc1nc(N2CCCC2)nc2c1CCN(C(=O)CC1CC1)CC2 | 43.96% |
| CNS(=O)(=O)c1ccc(CN2CCN(Cc3ncccc3C)CC2)cc1 | 2.71% |
| O=C(c1cccnc1-c1ccc2c(c1)OCCO2)N1CCCC1 | -9.168% |
| COc1cccc2sc(N3CCN(C(=O)c4cc(C)on4)CC3)nc12 | 127.7% |
| CNC(=O)c1cccc(CN2CCN(c3ccncc3)CC2)c1 | 83.93% |
| O=C1CCOC[C@]2(CN(Cc3ccccc3)C[C@H]2c2ccccc2)N1 | 85.32% |
| COc1cc(F)ccc1CC(=O)N1CC[C@H]2C(=O)NCCO[C@H]2C1 | -55.09% |
| CCN1CCC(NC(=O)CN2CCCC2Cn2nc(C)cc2C)CC1 (stereo unspecified) | -4.017% |
| Cc1c[nH]nc1C1CCCCN1C(=O)CCn1nccc1C (stereo unspecified) | 91.05% |
| Cc1cnc2n(c1=O)CC(C(=O)NC1CC1)CS2 (stereo unspecified) | -10.47% |
| Cc1ccc(C(=O)N2CCC3(CCC(C(=O)NCC4CC4)O3)CC2)o1 (stereo unspecified) | 101.4% |
| Cc1cccc(C)c1NCc1noc(C2CC2)n1 | -19.13% |
| Cc1nc(CN2Cc3nccn3CC(COCC3CC3)C2)cs1.O=C(O)C(F)(F)F (stereo unspecified) | -7.932% |
| Cc1cc(C(=O)N(C)Cc2cnn(C)c2)c(NC(=O)C(C)(C)C)s1 | -6.693% |
| CC(C)N1CCC(NC(=O)NCc2cccnc2)C1 (stereo unspecified) | -0.2987% |
| COC(=O)N1CCN(Cc2ccccc2C(C)(C)C#N)CC1 | -9.14% |
| Cc1ccc(NC(=O)c2ccc(CC3CC(=O)NC3=O)cc2)cc1O (stereo unspecified) | -14.91% |
| CC(C)C(NC(=O)Nc1cnn(CC(N)=O)c1)c1ccc(Cl)cc1 (stereo unspecified) | 4.509% |
| CN1CC(=O)N(c2cnn(C)c2)CC12CCN(C(=O)c1ccsc1)C2.O=C(O)C(F)(F)F (stereo unspecified) | -13.31% |
